# CYP2C9 inhib – blocks human cytochrome P450 2C9. CYP2C9 Supersomes, luciferin-H conversion, luminescence. inhibition, % at 5 µM. 96,000 tested, 20% active;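 active = blocking of liver enzyme CYP2C9 beyond about 50% at 5 µM, limit read from the data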
# CYP2C19 inhib – inhibitors of human CYP2C19. P33261. CYP2C19 Supersomes, luciferin-H EGE luminescence, 30 min. inhibition, % at 5 µM. 96,000 tested, 21% active. AID 778;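 active = CYP2C19 inhibition above a set limit at 5 µM in the primary screen, cut at about 50% in these data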;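 note: plate controls were negative control wells for no effect and 2.5 mM tranylcypromine positive control for full effect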
# CYP2C9 activ – increases human cytochrome P450 2C9 activity; 96,000 tested, 1.4% active; AID 1024; P11712; activation factor at 5 µM; recombinant CYP2C9, luciferin-H conversion, luminescence; hits give high values; factor 1 = untreated enzyme, 0 = blocked;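 active = activation factor of 2 or more for CYP2C9 at a 5 µM dose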;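 note: 0 = sulfaphenazole-blocked wells and 1 = vehicle-only wells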
# PTK2B oligo ant – Pyk2 (human) oligomerization antagonism; AID 1347419; z-score (the deposit names both 25 µM and 10 µM); Q293 cells, Pyk2 FERM NanoBiT luminescence; hits give low values; 99,000 tested, 0.83% active; Q14289;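 active = Z-score of -3 or lower, scaled per plate to the spread of control and sample wells; inactive = z-score above -3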;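 note: negative z-score means lost luminescence so less FERM oligomerization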
# Target sequence (Q14289 whole entry, looked up): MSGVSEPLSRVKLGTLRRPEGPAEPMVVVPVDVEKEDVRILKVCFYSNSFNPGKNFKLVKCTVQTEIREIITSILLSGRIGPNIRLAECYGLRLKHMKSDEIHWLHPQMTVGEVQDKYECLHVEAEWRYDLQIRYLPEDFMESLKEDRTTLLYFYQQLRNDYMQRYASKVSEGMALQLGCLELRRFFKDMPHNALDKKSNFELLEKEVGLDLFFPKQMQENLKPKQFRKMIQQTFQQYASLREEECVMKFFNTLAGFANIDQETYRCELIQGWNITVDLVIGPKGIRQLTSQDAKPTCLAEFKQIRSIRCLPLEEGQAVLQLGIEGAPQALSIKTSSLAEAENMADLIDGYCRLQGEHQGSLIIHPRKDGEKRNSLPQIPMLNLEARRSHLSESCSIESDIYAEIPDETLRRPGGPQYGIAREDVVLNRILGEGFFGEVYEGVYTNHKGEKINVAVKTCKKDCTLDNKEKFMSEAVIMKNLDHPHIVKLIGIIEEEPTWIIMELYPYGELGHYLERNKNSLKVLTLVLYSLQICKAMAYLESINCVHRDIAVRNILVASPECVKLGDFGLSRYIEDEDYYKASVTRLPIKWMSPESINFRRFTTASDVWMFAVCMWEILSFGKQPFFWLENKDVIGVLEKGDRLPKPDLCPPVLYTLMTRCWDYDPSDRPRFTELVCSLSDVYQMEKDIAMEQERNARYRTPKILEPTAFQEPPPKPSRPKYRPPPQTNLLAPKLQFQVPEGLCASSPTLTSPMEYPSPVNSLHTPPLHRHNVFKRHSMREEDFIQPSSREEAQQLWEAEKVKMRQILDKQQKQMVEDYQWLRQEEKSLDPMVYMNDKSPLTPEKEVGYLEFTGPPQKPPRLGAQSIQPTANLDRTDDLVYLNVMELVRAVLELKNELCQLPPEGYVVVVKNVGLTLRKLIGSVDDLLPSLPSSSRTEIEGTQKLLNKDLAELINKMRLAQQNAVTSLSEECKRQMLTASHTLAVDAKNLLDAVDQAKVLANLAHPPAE
# CYP2C19 activ – increases human CYP2C19 enzyme activity; P33261; recombinant CYP2C19, luciferin-H EGE luminescence; hits give high values; 0 = fully inhibited enzyme, 1 = untreated enzyme; activation factor at 5 µM; 96,000 tested, under 10 active; AID 1025;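 active = activation factor of at least 2 at 5 µM in the primary screen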;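 note: 0 = wells with 2.5 mM tranylcypromine and 1 = vehicle-only wells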
# An asterisk follows results filed as active; x = no result given. In the library only some 28% were active in any assay of this set; here they are far more common.
SMILES,CYP2C9 inhib,CYP2C19 inhib,CYP2C9 activ,PTK2B oligo ant,CYP2C19 activ
Cc1cccc(NC(=O)CCN2C(=O)C3C4C=CC(C4)C3C2=O)n1 (stereo not drawn),-8,28,1.1,0.38,0.7
CCOc1ccc(C2C(C#N)=C(N)SC(N)=C2C#N)c(OCC)c1,37,20,0.6,-0.43,0.8
COc1ccc(O/C(=N\S(=O)(=O)c2ccccc2)c2ccccc2)cc1,11,12,0.9,-0.21,0.9
NC(=O)c1ccc(NC(=O)CCCN2C(=O)c3ccccc3C2=O)cc1,24,-4,0.8,-0.13,1
O=c1c2[nH]c3ccc(F)cc3c2ncn1CCCn1ccnc1,80*,64*,0.2,-0.11,0.4
Oc1ccc(-c2nc3ccccn3c2NCc2ccco2)cc1,77*,24,0.2,0.1,0.8
CCc1nc(SCC(=O)c2ccc(C)c(C)c2)n[nH]1,-133,97*,2.3*,0.48,0
Cc1cnc(C(=O)OCC(=O)Nc2oc(-c3ccccc3)c(-c3ccccc3)c2C#N)cn1,62*,10,0.4,-1.8,0.9
Cc1ccc(-c2nc(C3CCCN(S(=O)(=O)c4ccc(C)cc4)C3)no2)cc1 (stereo not drawn),57*,58*,0.4,x,0.4
O=C(CCc1ccc(S(=O)(=O)NCc2ccccc2)cc1)NCc1cccnc1,x,x,x,0.44,x
O=C(Cc1ccc(-n2cnnn2)cc1)NC12CC3CC(CC(C3)C1)C2,25,5,0.8,1.1,0.9
CCOC(=O)c1cnc2ccc(C)cc2c1NCCO,x,x,x,1.6,x
CC1CC(=O)Nc2ccccc2N1S(=O)(=O)c1ccccc1 (stereo not drawn),-84,-1,1.8,0.69,1
O=C(Nc1ccc(O)cc1)C1CCCN1S(=O)(=O)c1ccc(F)cc1 (stereo not drawn),-61,3,1.6,x,1
CCOC(=O)c1sc(=S)n(-c2cccc(C(F)(F)F)c2)c1SC,61*,1,0.4,-1.4,1
c1ccc2nc(-c3ccc(N4CCOCC4)cc3)ccc2c1,-45,41,1.5,-1.1,0.6
CN1CCN(C(=O)C2(NC(=O)Nc3cccc(F)c3)CCCCC2)CC1,35,47,0.7,-0.56,0.5
CCNc1nc(SCc2ccccc2)nc(N2CCOCC2)n1,68*,82*,0.3,-1.4,0.2
CCc1c(C)sc(NC(=O)c2cc(-c3ccc(O)cc3)on2)c1C#N,-106,-2,2.1*,x,1
COc1ccc(-n2nnnc2-c2cn(C)nc2C(F)(F)F)cc1,16,50,0.8,0.12,0.5
O=S(=O)(Cc1ccccc1)N1CCC(c2nc(-c3cccs3)no2)CC1,68*,41,0.3,-1.2,0.6
Cc1ccc(SCCNS(=O)(=O)c2ccc3c(c2)OCCO3)cc1,x,x,x,-0.56,x
O=C(/C(=C/c1ccccc1)c1ccccc1)N1CCCCC1,74*,32,0.3,-0.23,0.7
COC(=O)c1nnc(-c2ccccc2)c(-c2ccccc2)n1,-22,20,1.2,0.08,0.8
CCCCNC(=O)CCCCCNS(=O)(=O)c1ccc(OC)cc1,27,16,0.7,0.69,0.8
SMILES,CYP2C9 inhib,CYP2C19 inhib,CYP2C9 activ,PTK2B oligo ant,CYP2C19 activ
Cc1cc(C)c(-c2cc(NC(=O)CSc3n[nH]c(N)n3)n(-c3ccccc3)n2)cc1C,90*,94*,0.1,-2,0.1
O=C(Cc1cccs1)Nc1nc2c(s1)CCCC2,20,10,0.8,0.49,0.9
CSc1nc2ccc(S(=O)(=O)N3CCOCC3)cc2s1,63*,100*,0.4,-0.25,0
Cc1ccccc1CS(=O)(=O)CCC(=O)NCCN1CCN(c2cccc(Cl)c2)CC1,25,21,0.8,x,0.8
CCC1Oc2ccc(C)cc2N(CC(=O)NCc2ccccc2OC)C1=O (stereo not drawn),-29,91*,1.3,-0.71,0.1
COc1ccc(S(=O)(=O)Nc2ccc(S(=O)(=O)N3CCCC3)cc2)cc1,89*,54*,0.1,-1.6,0.5
O=S(=O)(NCc1ccccc1)c1cccc2cccnc12,78*,79*,0.2,x,0.2
CCOC(=O)/C(=N/Nc1ccc(Cl)cc1)S(=O)(=O)c1ccccc1,20,12,0.8,-1.9,0.9
COC(=O)c1[nH]c2ccccc2c1NC(=O)CN1CCN(C/C=C/c2ccccc2)CC1,86*,74*,0.1,-0.46,0.3
O=C(Nc1cccc(F)c1)NC1CCCCC1,41,55*,0.6,-0.15,0.4
O=C(CSCc1c(Cl)cccc1Cl)NCc1cccnc1,16,54*,0.8,0.14,0.5
O=C(COC(=O)Cc1ccsc1)Nc1ccc(Cl)c(S(=O)(=O)N2CCOCC2)c1,x,x,x,0.31,x
CCOc1cc(CNCc2cccs2)cc(Br)c1OCC,17,73*,0.8,1.9,0.3
COc1ccc(S(=O)(=O)N(C)CC(=O)Nc2ccccc2OC)cc1C,-29,93*,1.3,-0.64,0.1
O=C(CCNS(=O)(=O)c1cccc2nonc12)NCCc1ccc(Cl)cc1,-92,74*,1.9,0.74,0.3
Cc1cc(C(F)F)n2nc(C(=O)Nc3cccnc3Cl)nc2n1,1,-7,1,0.51,1.1
Cc1ccc(C)c2[nH]c(=O)c(CCNC(=O)C(C)(C)C)cc12,7,34,0.9,x,0.7
COc1ccc(-n2c(C)c(C(C)=O)c(C(C)=O)c2C)cc1OC,0,68*,1,-0.15,0.3
O=C(Nc1ccc2c(c1)OCCO2)c1ccc(NC(=O)C2CCCO2)cc1 (stereo not drawn),23,29,0.8,-0.24,0.7
COc1cnn(-c2cc(Oc3ccc(C)cc3)ncn2)c(=O)c1Cl,7,74*,0.9,-0.83,0.3
Cc1ccc(/C=C(/C#N)C(=O)NC(C)c2ccccc2)o1 (stereo not drawn),x,x,x,-0.01,x
O=C(C(Cc1ccccc1)n1cccc1)N1CCN(Cc2ccccc2)CC1 (stereo not drawn),62*,23,0.4,x,0.8
CC(=O)c1cccc(N(CC(=O)Nc2ccc(F)cc2F)S(C)(=O)=O)c1,11,76*,0.9,-0.1,0.2
O=C(OCn1nnc2ccccc2c1=O)c1ccc2ncsc2c1,57*,53*,0.4,0.73,0.5
Cc1cccc2sc(NC(=O)C3c4ccccc4Oc4ccccc43)nc12,80*,31,0.2,-2,0.7
Cc1ccc(-c2cc(C)nc3nc(N)nn23)cc1,-23,1,1.2,0.29,1
CC1=C(C(=O)OC(C)C)C(c2ccc(Br)s2)NC(=O)N1C (stereo not drawn),88*,99*,0.1,-0.08,0
COc1ccc(C2C(C(=O)c3sc(C)nc3C)=C(O)C(=O)N2CCN2CCOCC2)cc1 (stereo not drawn),x,x,x,-0.46,x
CC(C)NS(=O)(=O)c1ccc(OCC(=O)NCC2CCCO2)c(Cl)c1 (stereo not drawn),66*,67*,0.3,1.1,0.3
CCCS(=O)(=O)N1CCC(C(=O)NCC2CCCO2)CC1 (stereo not drawn),-4,-4,1,-0.37,1

# Compound activity: PubChem, Sanford-Burnham Center for Chemical Genomics
